Test results taken from PubChem BioAssay AID602336 (NMMLSC, 2012).
The other results are listed elsewhere or left out. The source made the active and inactive calls. Rule as the data show it: active = inhibition above about 25%; inactive = the rest.

system: Botulinum neurotoxin type F light chain protease (Clostridium botulinum); assay: inhibition of botulinum toxin F LC protease – biochemical, flow cytometry, cherry pick 2, confirmation (AID 602336); conditions: multiplex microsphere protease cleavage assay, at 10 µM, stronger effect = higher value

With `O=C(OCC(=O)c1c[nH]c2ccccc12)c1cccc(O)c1` as the molecule, how does the inhibition read?
The inhibition was -3.8% (inactive).

For `COc1ccc(-c2cc3c(c4c2ccn4C)C2CCC3C2)cn1` (stereo not drawn), which inhibition is on record?
Its inhibition is 4.4% (inactive).

With `Cc1cc2cc(CNC(=O)c3ccc(S(=O)(=O)N4CCOCC4)cc3)ccc2[nH]1` as the molecule, how does the inhibition read?
The inhibition was -10.8% (inactive).

With `CC(=O)OCCN(CCCn1c(-c2ccncc2)nc2ccccc21)c1nc(-c2ccc(C)cc2)cs1` as the molecule, how does the inhibition read?
The inhibition was 4% (inactive).

How did the inhibition turn out when `Cc1cc2ccccc2n1CCNC(=O)COc1ccc2ccccc2c1` was run?
Its inhibition is -12.9% (inactive).

Which inhibition does the source give for `CCOc1ncccc1C(=O)OCC(=O)c1c[nH]c2ccccc12` here?
Its inhibition is 3% (inactive).

Which inhibition does the source give for `O=C(CN1CCN(c2ccccc2O)CC1)NC(=O)NCc1ccccc1` here?
The inhibition was -4.3% (inactive).

For `Cc1ccc(CNC(=O)c2cccc3c2C(=O)c2ccc(N4CCC(C)CC4)cc2S3(=O)=O)cc1`, which inhibition is on record?
The inhibition was 6.1% (inactive).
